Measured values published in PubChem BioAssay AID1508602 (The Scripps Research Institute Molecular Screening Center, 2020).
In all, about 650,000 compounds went through this assay and about 6,800 (1%) were called active. Cut-off read from the data, not from the text of the source: active = activation above about 4.9%; inactive = the rest. Only a selection was taken, and actives are over-represented in it overall.

These compounds were tested against G-protein coupled receptor 151 (Homo sapiens) (UniProt Q8TDV0) (assay: activators of human GPR151, primary screen, cell-based, PathHunter beta-arrestin, luminescence (AID 1508602;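 note: 0% = median of compound wells and 100% = cells with positive control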)). Settings: PathHunter beta-arrestin GPR151 cells, at 11.2 µM, active compounds read high.
Chain of G-protein coupled receptor 151 (Homo sapiens) (Q8TDV0 whole entry, looked up): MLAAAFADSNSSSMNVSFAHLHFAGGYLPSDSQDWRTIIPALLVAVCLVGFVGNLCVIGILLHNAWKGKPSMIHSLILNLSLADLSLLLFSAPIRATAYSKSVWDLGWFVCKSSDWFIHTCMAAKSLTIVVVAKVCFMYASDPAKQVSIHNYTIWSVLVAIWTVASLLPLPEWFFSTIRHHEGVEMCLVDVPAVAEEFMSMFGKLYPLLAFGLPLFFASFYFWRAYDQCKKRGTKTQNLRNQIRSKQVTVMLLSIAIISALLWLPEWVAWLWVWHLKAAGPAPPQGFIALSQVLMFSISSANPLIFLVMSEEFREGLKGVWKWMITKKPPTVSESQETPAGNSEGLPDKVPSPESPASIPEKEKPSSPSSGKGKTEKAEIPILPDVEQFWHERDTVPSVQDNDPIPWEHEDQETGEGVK

Structure (SMILES)	activation
CC1=C(C(N)=O)C(c2ccc(F)cc2)n2nc(CCCO)nc2N1 (stereo not given)	0.25% (inactive)
O=C(c1ccccc1)N1CCN(C2CC(=O)N(c3cc(Cl)cc(Cl)c3)C2=O)CC1 (stereo not given)	-0.358% (inactive)
COc1cc(NC(=O)CSc2ncccc2-c2nc3ccccc3[nH]2)cc(OC)c1	-2.5% (inactive)
COC(=O)c1ccc2c(=O)n(CCN3CCOCC3)c(SCc3cc(C(C)=O)ccc3OC)nc2c1	-0.152% (inactive)
CCOC(=O)c1sc2nc(SCc3ccc(Cl)cc3)n(Cc3cccc(Cl)c3)c(=O)c2c1C	-0.446% (inactive)
CN(C)c1ccc(NC(=O)c2ccc([N+](=O)[O-])cc2)c2ccccc12	2.25% (inactive)
CCCc1c(C)nc2c(C(=O)NC3CCCCCCC3)c[nH]n2c1=O	1.02% (inactive)
CCCCOc1ccccc1CNCC	6.95% (active)
Cc1ccc(C)n1-c1ccc(C(=O)NCC(c2ccco2)N(C)C)cc1 (stereo not given)	0.754% (inactive)
Cc1ccnc(NC(=O)Nc2sc3nc4n(c(=O)c3c2C)CCC(C)CC4)c1 (stereo not given)	0.22% (inactive)
COc1cccc(C(=O)NC(=S)Nc2ccccc2OC)c1	-0.111% (inactive)
Cc1ccc(S(=O)(=O)NCC(c2cccnc2)N2CCN(c3ccc(F)cc3)CC2)cc1 (stereo not given)	4.96% (active)
CC(C)c1ccc(CN[C@H]2C[C@H]3C(=O)N[C@@H](COCc4ccccc4)C(=O)N3C2)cc1	5.83% (active)
O=C(CSc1ccc(F)cc1)Nc1ccccc1-c1nc2ccccc2s1	-0.819% (inactive)
NC(=O)c1nc(-c2ccccc2)nc2c1[nH]c(=O)n2-c1ccc(F)cc1	0.0137% (inactive)
COc1ccccc1NC(=O)Nc1ccnn1C1CCN(C(=O)CCc2ccccc2)CC1	0.323% (inactive)
COC(=O)c1cccc(-n2nnnc2SCC(=O)Nc2nc(C(C)(C)C)cs2)c1	-0.122% (inactive)
N#Cc1ccccc1CSc1nc2ccccc2o1	-1.07% (inactive)
COc1ccccc1C1C(C(=O)Nc2ccc(F)cc2)=C(C)Nc2nc(CCCO)nn21 (stereo not given)	-0.0995% (inactive)
COc1cc(CN2CCN(CC3CCCCC3)C(CCO)C2)ccc1O (stereo not given)	-0.725% (inactive)

Structure (SMILES)	activation
CCOc1cc(C2C3=C(CCCC3=O)NC3=C2C(=O)CCC3)cc(Br)c1OCC	5.4% (active)
CCCN1C(=O)C(NS(=O)(=O)c2ccc(N)cc2)(C(F)(F)F)C(C(=O)OC)=C1C (stereo not given)	6.6% (active)
O=C(Cn1c(=O)n(Cc2ccc3c(c2)OCO3)c(=O)c2cccnc21)Nc1ccc(F)cc1	-0.979% (inactive)
CCOc1ccc(C2C(C(=O)Nc3ccc(C)c(F)c3)c3ccccc3C(=O)N2CCN2CCOCC2)cc1 (stereo not given)	-1.65% (inactive)
COc1ccc(CC2(CCC(=O)NCCCn3ccnc3)CCC(=O)N2)c(F)c1 (stereo not given)	-0.719% (inactive)
COc1ccc2c(Cl)c(C(=O)Nc3ccc(N(C)C(C)=O)cc3)sc2c1	0.165% (inactive)
CSc1nc(N)nc2nc[nH]c12	16.2% (active)
Cc1cc2[nH]c(=O)c(=O)[nH]c2cc1S(=O)(=O)Nc1ccc(Br)cc1F	1.29% (inactive)
c1ccc2sc(-c3cnc4ccc(NC5CCOCC5)nn34)cc2c1	5.94% (active)
Cc1ccc2nc(SCc3ccccc3)nc(=O)n2c1	1.52% (inactive)
CCOC(=O)C1=C(N)OC2=C(C(=O)CC(C)(C)C2)C1c1cc(OC)ccc1F (stereo not given)	-1.02% (inactive)
O=C(C(Cc1ccccc1)N1C(=O)C2C3c4ccccc4C(c4ccccc43)C2C1=O)N1CCOCC1 (stereo not given)	6.8% (active)
CCCOc1ccc(C2CC(=O)NC3=C2C(=O)CC(C)(C)C3)cc1 (stereo not given)	0.129% (inactive)
Cc1c(CN2CCCC(N3CCC(CO)CC3)C2)c(=O)n(-c2ccccc2)n1C (stereo not given)	-1.54% (inactive)
COc1cc(Nc2ccnc(Nc3ccncc3)n2)cc(OC)c1OC	1.57% (inactive)
O=C(COC(=O)C(Cc1c[nH]c2ccccc12)NC(=O)c1ccco1)c1ccc(Br)cc1 (stereo not given)	0.0528% (inactive)
O=C1c2ccccc2C(=O)N1CNc1ccc(Cc2ccncc2)cc1	-0.716% (inactive)
CCOC(=O)N1CCC(N2CCC(CO)(CCOc3ccccc3)CC2)CC1	0.442% (inactive)
O=C1CC(Cc2ccccc2)C(=O)N1c1ccc(Cl)cc1 (stereo not given)	0.299% (inactive)
CN(CC(=O)Nc1c(F)cccc1F)S(=O)(=O)c1ccc(Cl)cc1	0.4% (inactive)

Structure (SMILES)	activation
Cc1cccc(NC(=O)COc2ccc([N+](=O)[O-])cc2)c1	0.0864% (inactive)
COc1ccc(Nc2nc(-c3ccc(F)cc3)cs2)c(OC)c1	13.1% (active)
CN1C(=O)NC(=O)/C(=C\c2ccc(-c3ccc(Br)c(Cl)c3)o2)C1=O	-0.645% (inactive)
CC(=O)COC(=O)CNC(=O)c1ccc(Cl)cc1	-1.71% (inactive)
COc1ccc([N+](=O)[O-])cc1/C=C1\C(=O)NC(=O)N(c2ccc(Br)cc2)C1=O	2.28% (inactive)
COC(=O)[C@@H]1CC[C@H](C)[C@@H](c2ccc(C)cc2)N1C(=O)c1ccc(/C=N/O[C@H](C)c2cn([C@@H]3COC[C@H]3O)nn2)cc1	7.09% (active)
Cc1ccccc1-n1nc2c(c1NC(=O)C1CC1)CSC2	1.82% (inactive)
CCCCC(=O)Nc1ccc(C(=O)N2CCN(c3ccccc3F)CC2)cc1	1.25% (inactive)
CC1=NN(c2cccc(Cl)c2)C(=O)/C1=C\c1ccc(F)cc1	-0.302% (inactive)
O=C(CSc1nnnn1-c1ccc(F)cc1)N1CCc2ccccc21	-1.53% (inactive)
CC1=C(C(=O)N2CCOCC2)C(c2ccc(Cl)cc2)C2=C(CC(C)(C)CC2=O)N1 (stereo not given)	0.141% (inactive)
CCC(CC)C(=O)N1CCN(Cc2nc3sc(C)c(C)c3c(=O)[nH]2)CC1	5.71% (active)
O=C(Cc1ccccc1)NCc1nnc2n1CCN(Cc1ccc(F)cc1)CC2	-0.584% (inactive)
CC(C)N1CCc2c(sc(NC(=O)Cc3ccccc3)c2C#N)C1	4.91% (active)
COc1ccc(-c2csc3ncc(C(=O)N(C)C(C)C)c(=O)n23)cc1	1.24% (inactive)
NC(=O)c1c(NC(=S)NC(=O)c2ccccc2)sc2c1CCCCCC2	-0.485% (inactive)
Nc1c([N+](=O)[O-])cc(Br)c2nsnc12	0.283% (inactive)
CC(=O)Nc1ccc(NC(=O)c2ccc3nc(Br)sc3c2)cc1	6.16% (active)
O=C(O)CC(NS(=O)(=O)Cc1ccccc1)c1ccc(F)cc1 (stereo not given)	1.1% (inactive)
Cc1cccc(C)c1OCC(=O)OCCNC(=O)c1cccnc1	2.35% (inactive)
